# Experimental data from PubChem BioAssay (Tox21).
# A number with no mark means an inactive call. Inconclusive results are not listed. Entries that show only a call come without a potency. The source made the active and inactive calls. Unless noted, the call rests on the fitted dose curve; in most records, active means well fitted curve in the direction sought with a large enough effect in the repeat runs; inconclusive means weak or mixed curves; inactive means no such curve, though single readings can be large; an effect the other way counts as inactive or inconclusive.
# Key:
# [1] = qHTS assay to identify small molecule antagonists of the estrogen related receptor (ERR) signaling pathway from Tox21 library - cell viability counter screen (AID 1224834); further: nearly all actives have a fitted effect of over 30% in size; further: potency means the concentration at half of the fitted maximal effect
# Summary of the method: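 ERR cells, 2,000/well; 6 h settle at 37 C/5% CO2; pin-tool compound transfer in DMSO; 17.5 h at 37 C; CellTiter-Fluor, 30 min; fluorescence intensity.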
# [2] = target: Luciferin 4-monooxygenase (Photinus pyralis) (UniProt P08659); assay: qHTS assay to identify small molecule inhibitors of firefly luciferase (AID 1224835); further: nearly all actives have a fitted effect of over 25% in size; further: potency means the concentration at half of the fitted maximal effect
# Sequence of Luciferin 4-monooxygenase (Photinus pyralis) (P08659 whole entry, looked up): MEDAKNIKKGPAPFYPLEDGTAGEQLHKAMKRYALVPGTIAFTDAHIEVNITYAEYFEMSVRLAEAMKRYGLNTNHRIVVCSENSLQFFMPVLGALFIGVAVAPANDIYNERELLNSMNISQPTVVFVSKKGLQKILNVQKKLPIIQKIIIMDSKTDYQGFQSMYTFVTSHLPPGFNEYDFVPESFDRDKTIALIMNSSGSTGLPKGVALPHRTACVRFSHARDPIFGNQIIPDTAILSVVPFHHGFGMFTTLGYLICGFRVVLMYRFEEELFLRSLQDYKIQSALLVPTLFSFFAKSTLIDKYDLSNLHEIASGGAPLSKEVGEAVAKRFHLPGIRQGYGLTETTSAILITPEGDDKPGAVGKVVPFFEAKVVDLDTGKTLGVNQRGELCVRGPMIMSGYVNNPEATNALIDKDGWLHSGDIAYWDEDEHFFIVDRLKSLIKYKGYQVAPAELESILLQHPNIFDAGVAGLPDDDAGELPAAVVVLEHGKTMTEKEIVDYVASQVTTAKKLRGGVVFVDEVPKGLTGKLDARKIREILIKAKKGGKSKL
# Summary of the method: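 Biochemical qHTS: compounds run as interplate titrations against purified firefly enzyme, with D-luciferin and ATP each at its KM concentration. Light output recorded by CCD imaging.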
# [3] = qHTS assay to identify small molecule agonists of the constitutive androstane receptor (CAR) signaling pathway - cell viability counter screen (AID 1224836); further: nearly all actives have a fitted effect of over 45% in size; further: potency means the concentration at half of the fitted maximal effect
# Summary of the method: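 Viability read-out: CellTiter-Fluor fluorescence after 23 h compound exposure at 37 C/5% CO2 in double-stable HepG2-CYP2B6-hCAR cells, with PK11195 present at 0.75 uM final; compounds tested in 15-point titration.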
# [4] = qHTS assay to identify small molecule antagonists of the constitutive androstane receptor (CAR) signaling pathway - cell viability counter screen (AID 1224837); further: nearly all actives have a fitted effect of over 45% in size; further: potency means the concentration at half of the fitted maximal effect
# Summary of the method: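 Viability was measured with CellTiter-Fluor in a HepG2 line carrying stably transfected hCAR and a CYP2B6-2.2kb construct. Cells were exposed for 23 hr at 37 C to 15 compound concentrations with 50 nM CITCO as agonist.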
# [5] = qHTS assay to identify small molecule antagonists of the estrogen related receptor signaling pathway with the pleiotropic PPARgamma coactivator (PGC) from Tox21 10K library - cell viability counter screen (AID 1224840; active means well fitted cell-killing curve with a large enough effect in the repeat runs, not every such curve was filed as active; further: nearly all actives have a fitted effect of over 40% in size; further: potency means the concentration at half of the fitted maximal effect)
# Summary of the method: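 Multiplexed viability counter screen in the PGC/ERR cell line: cells treated with DMSO-dissolved compounds for 17.5 hours at 37 C, then viability measured as CellTiter-Fluor fluorescence.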
# [6] = qHTS assay to identify small molecule antagonists of the estrogen related receptor signaling pathway with the pleiotropic PPARgamma coactivator (PGC) from Tox21 10K library (AID 1224841; call rule not given here; further: actives are mostly falling curves and most rising ones were filed inactive; nearly all actives have a fitted effect of over 50% in size; further: potency means the concentration at half of the fitted maximal effect)
# Summary of the method: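 Steps: plate 2,000 PGC/ERR cells per well; incubate 6 h at 37 C with 5% CO2; transfer compounds from DMSO stocks by pin tool; incubate 18 h at 37 C; add One-Glo; measure luminescence 30 min later.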
# [7] = qHTS assay to identify small molecule agonists of the estrogen related receptor signaling pathway with the pleiotropic PPARgamma coactivator (PGC) from Tox21 10K library (AID 1224842); further: nearly all actives have a fitted effect of over 15% in size
# Summary of the method: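 PGC/ERR reporter cell line, 2,000 cells per well, incubated 6 h at 37 C before 23 nL compound in DMSO was added. After 18 h at 37 C, One-Glo luminescence read following 30 min at room temperature.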
# [8] = target: Thyrotropin receptor (Homo sapiens) (UniProt P16473); assay: qHTS assay to identify small molecule agonists of the thyroid stimulating hormone receptor (TSHR) signaling pathway (AID 1224843; calls by dose curve; further: nearly all actives have a fitted effect of over 45% in size)
# Sequence of Thyrotropin receptor (Homo sapiens) (P16473 whole entry, looked up): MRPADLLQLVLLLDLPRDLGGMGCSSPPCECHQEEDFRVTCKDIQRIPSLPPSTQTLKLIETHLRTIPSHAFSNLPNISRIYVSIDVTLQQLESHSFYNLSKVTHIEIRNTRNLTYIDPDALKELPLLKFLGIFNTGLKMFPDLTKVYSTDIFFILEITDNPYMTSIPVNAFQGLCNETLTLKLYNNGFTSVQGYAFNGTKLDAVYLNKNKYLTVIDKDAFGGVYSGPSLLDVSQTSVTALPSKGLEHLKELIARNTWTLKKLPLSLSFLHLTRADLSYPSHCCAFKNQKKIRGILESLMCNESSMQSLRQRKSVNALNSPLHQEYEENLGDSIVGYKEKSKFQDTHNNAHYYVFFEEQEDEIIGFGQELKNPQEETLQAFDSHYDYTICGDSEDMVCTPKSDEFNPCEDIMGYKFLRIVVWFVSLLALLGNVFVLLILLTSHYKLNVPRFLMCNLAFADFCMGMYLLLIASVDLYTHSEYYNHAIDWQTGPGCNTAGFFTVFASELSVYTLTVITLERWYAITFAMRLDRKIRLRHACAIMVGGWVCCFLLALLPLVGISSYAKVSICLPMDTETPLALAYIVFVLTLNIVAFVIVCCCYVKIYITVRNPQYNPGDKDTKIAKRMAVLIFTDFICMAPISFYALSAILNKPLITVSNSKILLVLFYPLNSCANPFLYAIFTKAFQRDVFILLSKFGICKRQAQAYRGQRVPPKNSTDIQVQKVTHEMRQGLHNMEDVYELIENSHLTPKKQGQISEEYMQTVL
# Summary of the method: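 Agonist-mode screen: TSHR HEK293 cells received test chemicals for half an hour at room temperature, then HTRF cAMP detection reagents for one hour prior to fluorescence measurement. Each chemical ran as a 15-concentration series, triplicated.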
# [9] = qHTS assay to identify small molecule agonists of H2AX (AID 1224845; active means well fitted activation curve with a large enough effect in the signal ratio in the repeat runs, not every such curve was filed as active; the % refers to the signal ratio)
# Summary of the method: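 Wild-type CHO-K1 cells, plated overnight, exposed 3hr at 37C to 15 concentrations (0.76% DMSO final). Lysed, then HTRF anti-pH2AX (S139) cryptate and anti-H2AX-d2 antibodies, 24 hr room temperature; 665/620 nm emission read.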
# [10] = qHTS assay to identify small molecule agonists of the hypoxia (HIF-1) signaling pathway (AID 1224846; active means well fitted activation curve with a large enough effect in the signal ratio in the repeat runs, not every such curve was filed as active; the % refers to the signal ratio)
# Summary of the method: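 Compounds from the Tox21 10K library, dissolved in DMSO, are tested for induction of a hypoxia response element–controlled beta-lactamase reporter in ME-180 cells. Exposure lasts 17 hrs at 37C after a 5 hr settling period, followed by CCF4-AM FRET substrate.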
# [11] = qHTS assay to identify small molecule agonists of H2AX - cell viability counter screen (AID 1224847; calls by dose curve; further: nearly all actives have a fitted effect of over 30% in size; further: potency means the concentration at half of the fitted maximal effect)
# Summary of the method: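 CHO-K1 wt, 1000 cells/well, o/n 37C; cpds 15 conc, 3 h 37C, 0.76% DMSO; CellTiter-Glo, 30 min RT, luminescence.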
# [12] = qHTS assay to identify small molecule antagonists of the estrogen related receptor (ERR) signaling pathway from Tox21 library (AID 1224848); further: nearly all actives have a fitted effect of over 50% in size; further: potency means the concentration at half of the fitted maximal effect
# Summary of the method: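 Quantitative high-throughput format: ERR reporter cells (2,000/well) pre-incubated 6 h, treated 18 h at 37 C with compounds in DMSO alongside positive and negative controls, then read by ONE-Glo luminescence.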
# [13] = qHTS assay to identify small molecule agonists of the estrogen related receptor (ERR) signaling pathway from Tox21 library (AID 1224849; calls by dose curve; further: nearly all actives have a fitted effect of over 15% in size); details: ERR reporter cell line, ONE-Glo luciferase, 18 h; at 92.4 µM (top of the series) unless noted
# Summary of the method: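 Cells carrying the ERR reporter were plated and allowed to settle for 6 h, exposed to library compounds for 18 h at 37 C, then lysed with ONE-Glo and luminescence measured.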
# [14] = qHTS RealTime-Glo MT Cell Viability Assay in HEK293 cells - 32 hour (AID 1224868); further: nearly all actives have a fitted effect of over 50% in size; further: potency means the concentration at half of the fitted maximal effect
# Summary of the method: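 Homogeneous bioluminescent viability format in HEK293 cells (600 cells/well). Following 5 h at 37 C/5% CO2, 23 nL compound was pintooled; the signal was measured repeatedly during 40 h incubation.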
# [15] = A CellTox Green Cytotoxicity Assay to monitor cytotoxicity in HEK293 cells - 0 hour (AID 1224869); further: nearly all actives have a fitted effect of over 50% in size
# Summary of the method: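 Cells (HEK293, 600/well) and dye reagent are dispensed together. After 5 h at 37 C, 23 nL compound is pinned in. Plates stay at 37 C for 40 h with fluorescence read at 0h, 8h, 16h, 24h, 32h and 40h.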
# [16] = qHTS RealTime-Glo MT Cell Viability Assay in HepG2 cells - 40 hour (AID 1224870); further: nearly all actives have a fitted effect of over 50% in size
# Summary of the method: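 HepG2 cells (600/well) mixed with RealTime-Glo MT reagent, settled 5 h at 37 C/5% CO2 before compound addition. Nonlytic NanoLuc luminescence from viable-cell prosubstrate reduction read repeatedly during 40 h treatment at 37 C.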
# [17] = qHTS RealTime-Glo MT Cell Viability Assay in HepG2 cells - 24 hour (AID 1224867); further: nearly all actives have a fitted effect of over 50% in size
# Summary of the method: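 Cell number in HepG2 cultures estimated from NanoLuc luminescence generated by metabolic reduction of a prosubstrate by living cells. The homogeneous, nonlytic format allowed repeated reads at 0, 8, 16, 24, 32 and 40 h of compound exposure.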
# [18] = qHTS assay to identify small molecule agonists of the hypoxia (HIF-1) signaling pathway - cell viability counter screen (AID 1224844; calls by dose curve; further: nearly all actives have a fitted effect of over 50% in size)
# Summary of the method: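 Cytotoxicity was measured in parallel with the HRE-driven beta-lactamase readout: after 17 hrs of compound exposure at 37C, HRE-bla ME-180 cells received CellTiter-Glo and luminescence was recorded 30 min later.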
# [19] = target: Nuclear receptor subfamily 1 group I member 3 (Homo sapiens) (UniProt Q14994); assay: qHTS assay to identify small molecule antagonists of the constitutive androstane receptor (CAR) signaling pathway (AID 1224838);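 further: HepG2 cells stably expressing hCAR with CYP2B6 luciferase reporter stimulated by CITCO; nearly all actives have a fitted effect of over 40% in size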; further: potency means the concentration at half of the fitted maximal effect
# Sequence of Nuclear receptor subfamily 1 group I member 3 (Homo sapiens) (Q14994 whole entry, looked up): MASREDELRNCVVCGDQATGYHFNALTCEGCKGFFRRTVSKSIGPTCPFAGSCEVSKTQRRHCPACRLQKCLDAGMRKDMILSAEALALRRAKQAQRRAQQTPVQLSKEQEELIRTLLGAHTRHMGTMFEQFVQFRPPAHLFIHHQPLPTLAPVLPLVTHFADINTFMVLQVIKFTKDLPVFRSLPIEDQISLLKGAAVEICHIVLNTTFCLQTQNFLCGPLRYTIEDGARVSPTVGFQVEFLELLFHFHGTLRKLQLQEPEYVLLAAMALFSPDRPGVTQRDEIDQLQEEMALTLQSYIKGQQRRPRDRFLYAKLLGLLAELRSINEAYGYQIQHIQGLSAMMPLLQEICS
# Summary of the method: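 Antagonist mode used CITCO at a final 50 nM to activate CAR in human hepatoma HepG2 cells carrying stable hCAR and a 2.2 kb CYP2B6 promoter-luciferase construct. Compounds were tested at 15 concentrations over 24 h, with luminescence as the end point.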
# [20] = target: Nuclear receptor subfamily 1 group I member 3 (Homo sapiens) (UniProt Q14994); assay: qHTS assay to identify small molecule agonists of the constitutive androstane receptor (CAR) signaling pathway (AID 1224839); further: nearly all actives have a fitted effect of over 15% in size; further: potency means the concentration at half of the fitted maximal effect
# Summary of the method: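 Luminescence read-out (ONE-Glo, 30 min, room temperature) from double-stable HepG2-CYP2B6-hCAR cells exposed 24 h to 15-point compound series in presence of 0.75 uM PK11195 final.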
SMILES,Potency [1],Potency [2],Potency [3],Potency [4],Potency [5],Potency [6],Potency [7],Potency [8],Potency [9],outcome [10],Potency [11],Potency [12],"activity change, positive = activation [13]",Potency [14],Potency [15],Potency [16],Potency [17],Potency [18],Potency [19],Potency [20]
CCCCN=C=O,inactive,inactive,inactive,inactive,inactive,inactive,inactive,inactive,inactive,inactive,inactive,inactive,1.38%,inactive,inactive,inactive,,,,
CCCCCCCCOC(=O)c1ccc(C(=O)OCCCCCCCC)c(C(=O)OCCCCCCCC)c1,inactive,inactive,inactive,inactive,inactive,,,inactive,inactive,inactive,inactive,,,,inactive,,inactive,,,
CC1(C)[C@H](C=C(Cl)Cl)[C@@H]1C(=O)O[C@@H](C#N)c1cccc(Oc2ccccc2)c1,inactive,inactive,inactive,inactive,inactive,,,,inactive,inactive,inactive,,,inactive,inactive,inactive,inactive,inactive,,
O=Cc1ccc(Cl)cc1Cl,inactive,inactive,inactive,inactive,inactive,inactive,,,inactive,inactive,inactive,,-10.7%,inactive,inactive,inactive,inactive,,,
CCOC(=O)C(Cl)C(C)=O (configuration not stated),inactive,inactive,inactive,inactive,inactive,,,inactive,inactive,inactive,inactive,,,inactive,inactive,inactive,inactive,,,
Cc1cc(=O)[nH]o1,inactive,inactive,inactive,inactive,inactive,,,inactive,inactive,inactive,inactive,,,inactive,inactive,,,inactive,,
O=NN1CCNCC1,inactive,inactive,inactive,inactive,inactive,,,,inactive,inactive,inactive,,,inactive,inactive,inactive,inactive,,,
CNC(C)Cc1ccccc1OC (configuration not stated),inactive,inactive,inactive,inactive,,,,inactive,inactive,inactive,inactive,,,inactive,inactive,inactive,inactive,inactive,,
O=C(C(Cl)(Cl)Cl)C(Cl)(Cl)Cl,inactive,inactive,inactive,inactive,inactive,,,,inactive,inactive,inactive,,,inactive,inactive,inactive,inactive,inactive,,
Cl/C=C\C[N+]12CN3CN(CN(C3)C1)C2,inactive,inactive,,inactive,inactive,inactive,,inactive,inactive,inactive,inactive,,-0.401%,,inactive,inactive,inactive,,61.1 µM (active),inactive
COCC(C)N(C(=O)CCl)c1c(C)csc1C (configuration not stated),inactive,inactive,inactive,inactive,inactive,21.7 µM (active),inactive,,inactive,inactive,inactive,27.3 µM (active),-54.8%,inactive,inactive,inactive,inactive,inactive,,
CC(C)N(C(=O)COc1nnc(C(F)(F)F)s1)c1ccc(F)cc1,inactive,inactive,inactive,inactive,,38.6 µM (active),,inactive,inactive,inactive,inactive,54.5 µM (active),-34.1%,,inactive,,,inactive,,
Nc1nc(=S)[nH][nH]1,inactive,inactive,inactive,inactive,inactive,inactive,,inactive,inactive,inactive,inactive,inactive,4.5%,inactive,inactive,inactive,inactive,inactive,,
O=C(Nc1ccccc1)Nc1ccnc(Cl)c1,43.3 µM (active),15.9 µM (active),48.6 µM (active),,61.1 µM (active),,inactive,,inactive,,,24.3 µM (active),-55.6%,19.5 µM (active),inactive,,,inactive,,
C=CCOC(C)=O,inactive,inactive,inactive,inactive,inactive,,,inactive,inactive,inactive,inactive,,,inactive,inactive,inactive,,inactive,,
CCCCCCCCCC(=O)O[C@H]1CC[C@H]2[C@@H]3CCC4=CC(=O)CC[C@@H]4[C@H]3CC[C@]12C,inactive,,inactive,inactive,inactive,,,,inactive,,inactive,,,inactive,inactive,inactive,inactive,,inactive,inactive
Nc1ccc(N=Nc2ccc(-c3ccc(N=Nc4c(S(=O)(=O)O)cc5cc(S(=O)(=O)O)c(N=Nc6ccccc6)c(O)c5c4N)cc3)cc2)c(N)c1,31.3 µM (active),20.4 µM (active),,,35.1 µM (active),,,,,inactive,11.5 µM (active),,,inactive,inactive,inactive,,inactive,,
CCOP(=S)(OCC)Oc1cc(Cl)c(Br)cc1Cl,inactive,,inactive,inactive,inactive,,,,,inactive,,,,,inactive,inactive,,inactive,inactive,21.7 µM (active)
COP(=S)(OC)Oc1ccc([N+](=O)[O-])cc1Cl,48.6 µM (active),35.6 µM (active),,,,,inactive,inactive,inactive,inactive,inactive,,-29.5%,,inactive,inactive,inactive,inactive,inactive,
Cc1ccc(-c2c(Cl)nc(C#N)n2S(=O)(=O)N(C)C)cc1,54.4 µM (active),35.6 µM (active),,,61.1 µM (active),,,,inactive,inactive,inactive,,,,inactive,inactive,inactive,,,
CN1C(=O)C(O)N=C(c2ccccc2)c2cc(Cl)ccc21 (configuration not stated),inactive,inactive,,inactive,,inactive,inactive,,inactive,,inactive,,-0.379%,,inactive,,inactive,,,
c1ccoc1,inactive,inactive,,inactive,inactive,,,inactive,inactive,inactive,inactive,,,inactive,inactive,inactive,inactive,inactive,,
O=S(=O)(O)C(F)(F)C(F)(F)C(F)(F)C(F)(F)F,inactive,inactive,,inactive,inactive,,inactive,,inactive,inactive,,,,,inactive,,inactive,inactive,,32.5 µM (active)
O=S1(=O)OC(c2cc(Br)c(O)c(Br)c2)(c2cc(Br)c(O)c(Br)c2)c2ccccc21,25 µM (active),10.3 µM (active),,28.1 µM (active),25 µM (active),,,,,inactive,8.23 µM (active),,,,inactive,inactive,inactive,,25 µM (active),
CCOC(=O)[C@]1(c2ccccc2)Oc2ccccc2[C@@H]1N,inactive,inactive,,,inactive,,,inactive,inactive,,,,,,inactive,inactive,,inactive,,inactive
COC(=O)C(Cl)C(=O)OC,inactive,inactive,,inactive,inactive,,,inactive,inactive,inactive,inactive,,,inactive,inactive,inactive,,inactive,inactive,
Nc1nc(N)nc(N)n1,inactive,,inactive,inactive,inactive,,,inactive,inactive,inactive,inactive,,,inactive,inactive,inactive,inactive,inactive,inactive,inactive
COc1cc(Cl)c(OC)cc1Cl,inactive,inactive,,inactive,,inactive,inactive,,inactive,inactive,inactive,inactive,0.702%,inactive,inactive,inactive,inactive,,,
ClCc1cccc(Cl)c1,inactive,inactive,,inactive,inactive,inactive,inactive,inactive,inactive,inactive,inactive,,-9.7% [at 42.5 µM],inactive,inactive,inactive,inactive,inactive,,
